This passage reports binding signal results from PMC11006913.

Where a chain is given by its changes, count along the chain named.

What all share (assay): PBM; 200 nM protein, PBS
Conditions in all cases: dsDNA, one strand shown

In assay [1] the target is HOXB9 (Homo sapiens, UniProt P17482 171-250, T197M).
Assay [2] deals with HOXC10 (Homo sapiens, UniProt Q9NYD6 254-340).
Assay [3] deals with HOXC10 (Homo sapiens, UniProt Q9NYD6 254-340, K271E).
Assay [4] has as its target T1, PAX4 (Homo sapiens, UniProt O43316 9-242, R200K).
T1 sequence: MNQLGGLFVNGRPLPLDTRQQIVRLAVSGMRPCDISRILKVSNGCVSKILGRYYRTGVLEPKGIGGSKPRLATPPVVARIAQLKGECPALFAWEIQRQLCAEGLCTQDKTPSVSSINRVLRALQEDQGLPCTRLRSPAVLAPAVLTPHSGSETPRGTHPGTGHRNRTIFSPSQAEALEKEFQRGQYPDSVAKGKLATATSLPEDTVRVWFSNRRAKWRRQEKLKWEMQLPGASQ

In assay [5] the target is T2, PAX4 (Homo sapiens, UniProt O43316 9-242).
T2 sequence: T1 sequence with K192R

The target in assay [6] is HOXB9 (Homo sapiens, UniProt P17482 171-250).
Chain of HOXB9 (Homo sapiens, UniProt P17482 171-250) (P17482 171-250): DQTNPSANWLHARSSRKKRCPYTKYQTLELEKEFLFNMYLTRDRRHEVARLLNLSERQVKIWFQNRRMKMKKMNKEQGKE
For assay [7], the target named is T3, PAX4 (Homo sapiens, UniProt O43316 9-242, R200Q).
T3 sequence: T1 sequence with K192Q

The target in assay [8] is T4, PAX4 (Homo sapiens, UniProt O43316 9-242, F177V).
T4 sequence: T1 sequence with F169V, K192R

Assay [9] deals with T5, PAX4 (Homo sapiens, UniProt O43316 9-242, F177Y).
T5 sequence: T1 sequence with F169Y, K192R

In assay [10] the target is HOXB9 (Homo sapiens, UniProt P17482 171-250, R186Q).
Chain of HOXB9 (Homo sapiens, UniProt P17482 171-250, R186Q) (P17482 171-250 R186Q): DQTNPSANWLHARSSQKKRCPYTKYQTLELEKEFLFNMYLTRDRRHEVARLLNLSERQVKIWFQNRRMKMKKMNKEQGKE
In assay [11] the target is T6, PAX4 (Homo sapiens, UniProt O43316 9-242, R227W).
T6 sequence: T1 sequence with K192R, R219W

In assay [12] the target is HOXC9 (Homo sapiens, UniProt P31274 178-260, K195R).
Chain of HOXC9 (Homo sapiens, UniProt P31274 178-260, K195R) (P31274 178-260 K195R): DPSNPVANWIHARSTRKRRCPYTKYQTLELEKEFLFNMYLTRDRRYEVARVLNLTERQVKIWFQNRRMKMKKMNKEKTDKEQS
In assay [13] the target is HOXC9 (Homo sapiens, UniProt P31274 178-260).
Chain of HOXC9 (Homo sapiens, UniProt P31274 178-260) (P31274 178-260): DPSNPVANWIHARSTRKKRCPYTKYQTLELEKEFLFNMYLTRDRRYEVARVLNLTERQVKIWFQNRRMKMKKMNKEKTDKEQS
In assay [14] the target is HOXD13 (Homo sapiens, UniProt P35453 263-343, T313R).
Chain of HOXD13 (Homo sapiens, UniProt P35453 263-343, T313R) (P35453 263-343 T313R): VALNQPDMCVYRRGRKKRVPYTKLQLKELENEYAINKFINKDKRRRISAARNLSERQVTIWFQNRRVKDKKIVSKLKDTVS
The target of assay [15] is HOXC9 (Homo sapiens, UniProt P31274 178-260, R193K).
Chain of HOXC9 (Homo sapiens, UniProt P31274 178-260, R193K) (P31274 178-260 R193K): as the sequence (P31274 178-260) above, with R16K counted along it
The target in assay [16] is HOXD13 (Homo sapiens, UniProt P35453 263-343).
Chain of HOXD13 (Homo sapiens, UniProt P35453 263-343) (P35453 263-343): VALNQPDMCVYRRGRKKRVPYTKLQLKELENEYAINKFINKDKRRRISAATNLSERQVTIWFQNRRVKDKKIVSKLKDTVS
The target in assay [17] is HOXD13 (Homo sapiens, UniProt P35453 263-343, T313A).
Chain of HOXD13 (Homo sapiens, UniProt P35453 263-343, T313A) (P35453 263-343 T313A): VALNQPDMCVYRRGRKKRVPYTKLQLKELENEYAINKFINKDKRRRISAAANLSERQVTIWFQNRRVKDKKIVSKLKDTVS
Assay [18] concerns the target HOXC9 (Homo sapiens, UniProt P31274 178-260, R222W).
Assay [19] concerns the target VAX1 (Homo sapiens, UniProt Q5SQQ9 86-172).
Assay [20] has as its target VAX1 (Homo sapiens, UniProt Q5SQQ9 86-172, T142I).
Assay [21] concerns the target VAX1 (Homo sapiens, UniProt Q5SQQ9 86-172, K157R).
The target in the next assay is T7, NKX2-6 (Homo sapiens, UniProt A6NCS4 118-204, R150C).
T7 sequence: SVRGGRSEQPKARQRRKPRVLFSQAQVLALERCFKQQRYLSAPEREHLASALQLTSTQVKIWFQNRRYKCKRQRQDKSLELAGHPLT

Assay [22] deals with NKX3-2 (Homo sapiens, UniProt P78367 192-278, P234S).
Chain of NKX3-2 (Homo sapiens, UniProt P78367 192-278, P234S) (P78367 192-278 P234S): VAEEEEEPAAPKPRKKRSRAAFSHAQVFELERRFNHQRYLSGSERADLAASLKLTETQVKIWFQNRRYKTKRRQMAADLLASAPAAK
The target of assay [23] is NKX3-2 (Homo sapiens, UniProt P78367 192-278).
Chain of NKX3-2 (Homo sapiens, UniProt P78367 192-278) (P78367 192-278): as the sequence (P78367 192-278 P234S) above, with S43P counted along it
The target in assay [24] is MSX2 (Homo sapiens, UniProt P35548 130-214, R199I).
Chain of MSX2 (Homo sapiens, UniProt P35548 130-214, R199I) (P35548 130-214 R199I): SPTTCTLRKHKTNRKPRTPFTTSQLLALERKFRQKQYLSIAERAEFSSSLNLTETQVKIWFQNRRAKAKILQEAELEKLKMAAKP
The target in assay [25] is MSX2 (Homo sapiens, UniProt P35548 130-214).
Chain of MSX2 (Homo sapiens, UniProt P35548 130-214) (P35548 130-214): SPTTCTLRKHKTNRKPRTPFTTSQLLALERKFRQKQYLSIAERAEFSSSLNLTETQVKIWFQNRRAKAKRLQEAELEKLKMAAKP
In assay [26] the target is MSX2 (Homo sapiens, UniProt P35548 130-214, F161Y).
Chain of MSX2 (Homo sapiens, UniProt P35548 130-214, F161Y) (P35548 130-214 F161Y): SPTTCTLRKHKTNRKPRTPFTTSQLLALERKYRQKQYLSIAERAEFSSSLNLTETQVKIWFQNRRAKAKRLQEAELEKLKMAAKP

Chain of HOXB9 (Homo sapiens, UniProt P17482 171-250, T197M) (P17482 171-250 T197M): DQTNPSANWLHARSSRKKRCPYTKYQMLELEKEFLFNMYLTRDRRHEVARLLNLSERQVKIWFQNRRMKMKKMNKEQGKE
Chain of HOXC9 (Homo sapiens, UniProt P31274 178-260, R222W) (P31274 178-260 R222W): as the sequence (P31274 178-260) above, with R45W counted along it
Chain of VAX1 (Homo sapiens, UniProt Q5SQQ9 86-172, T142I) (Q5SQQ9 86-172 T142I): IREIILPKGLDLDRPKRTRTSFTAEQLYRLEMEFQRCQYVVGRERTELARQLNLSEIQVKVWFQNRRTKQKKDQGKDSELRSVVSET
Chain of VAX1 (Homo sapiens, UniProt Q5SQQ9 86-172, K157R) (Q5SQQ9 86-172 K157R): as the sequence (Q5SQQ9 86-172 T142I) above, with I57T, K72R counted along it
Chain of HOXC10 (Homo sapiens, UniProt Q9NYD6 254-340, K271E) (Q9NYD6 254-340 K271E): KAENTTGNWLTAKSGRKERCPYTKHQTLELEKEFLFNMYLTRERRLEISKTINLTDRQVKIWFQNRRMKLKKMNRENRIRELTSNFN
Chain of HOXC10 (Homo sapiens, UniProt Q9NYD6 254-340) (Q9NYD6 254-340): as the sequence (Q9NYD6 254-340 K271E) above, with E18K counted along it
Chain of VAX1 (Homo sapiens, UniProt Q5SQQ9 86-172) (Q5SQQ9 86-172): as the sequence (Q5SQQ9 86-172 T142I) above, with I57T counted along it

For the sequence GGTCGTTA, the binding signal was 9.98 upbm affinity estimate (log intensity, higher = more binding, comparable within an allelic series) in the assay with HOXB9 [1]; 12.2 upbm affinity estimate (log intensity, higher = more binding, comparable within an allelic series) in the assay with HOXC10 [2]; 12.2 upbm affinity estimate (log intensity, higher = more binding, comparable within an allelic series) with HOXC10 [3].
As for CCCGCGGC, the binding signal was 8.53 upbm affinity estimate (log intensity, higher = more binding, comparable within an allelic series) with HOXB9 [1]; 9.28 upbm affinity estimate (log intensity, higher = more binding, comparable within an allelic series) in the assay with PAX4 [4]; 9.32 upbm affinity estimate (log intensity, higher = more binding, comparable within an allelic series) with PAX4 [5]; 8.39 upbm affinity estimate (log intensity, higher = more binding, comparable within an allelic series) in the assay with HOXB9 [6]; 9.34 upbm affinity estimate (log intensity, higher = more binding, comparable within an allelic series) with PAX4 [7]; 9.09 upbm affinity estimate (log intensity, higher = more binding, comparable within an allelic series) with PAX4 [8]. The binding signal in the assay with PAX4 [9] was 9.18 upbm affinity estimate (log intensity, higher = more binding, comparable within an allelic series); with HOXB9 [10], 8.48 upbm affinity estimate (log intensity, higher = more binding, comparable within an allelic series); with PAX4 [11] it was 9.24 upbm affinity estimate (log intensity, higher = more binding, comparable within an allelic series).
For the sequence CCCGATGC, the binding signal in the assay with HOXB9 [1] is 8.47 upbm affinity estimate (log intensity, higher = more binding, comparable within an allelic series); in the assay with HOXC9 [12], 9.5 upbm affinity estimate (log intensity, higher = more binding, comparable within an allelic series); with HOXB9 [6] it was 8.13 upbm affinity estimate (log intensity, higher = more binding, comparable within an allelic series); in the assay with HOXC9 [13], 9.57 upbm affinity estimate (log intensity, higher = more binding, comparable within an allelic series); with HOXD13 [14], 9.52 upbm affinity estimate (log intensity, higher = more binding, comparable within an allelic series); with HOXC9 [15], 9.49 upbm affinity estimate (log intensity, higher = more binding, comparable within an allelic series). For the same sequence, the binding signal was 9.47 upbm affinity estimate (log intensity, higher = more binding, comparable within an allelic series) with HOXD13 [16]; 9.71 upbm affinity estimate (log intensity, higher = more binding, comparable within an allelic series) with HOXD13 [17]; 8.19 upbm affinity estimate (log intensity, higher = more binding, comparable within an allelic series) with HOXB9 [10]; 9.68 upbm affinity estimate (log intensity, higher = more binding, comparable within an allelic series) with HOXC9 [18].
In the case of GACATAAA, the binding signal with HOXB9 [1] was 9.74 upbm affinity estimate (log intensity, higher = more binding, comparable within an allelic series); with HOXB9 [6], 11.7 upbm affinity estimate (log intensity, higher = more binding, comparable within an allelic series); with HOXB9 [10], 11.3 upbm affinity estimate (log intensity, higher = more binding, comparable within an allelic series).
As to CTTGGGCC, the binding signal with HOXB9 [1] is 8.42 upbm affinity estimate (log intensity, higher = more binding, comparable within an allelic series); with HOXB9 [6] it was 8.37 upbm affinity estimate (log intensity, higher = more binding, comparable within an allelic series); in the assay with VAX1 [19], 6.94 upbm affinity estimate (log intensity, higher = more binding, comparable within an allelic series); with HOXB9 [10], 8.33 upbm affinity estimate (log intensity, higher = more binding, comparable within an allelic series); with VAX1 [20], 7.04 upbm affinity estimate (log intensity, higher = more binding, comparable within an allelic series); with VAX1 [21], 6.93 upbm affinity estimate (log intensity, higher = more binding, comparable within an allelic series).
With CGCTACCG, the binding signal is 8.45 upbm affinity estimate (log intensity, higher = more binding, comparable within an allelic series) with HOXB9 [1]; 8.54 upbm affinity estimate (log intensity, higher = more binding, comparable within an allelic series) with HOXB9 [6]; 9.4 upbm affinity estimate (log intensity, higher = more binding, comparable within an allelic series) with NKX2-6; 8.56 upbm affinity estimate (log intensity, higher = more binding, comparable within an allelic series) with HOXB9 [10].
AGCCCCGG: the binding signal was 8.65 upbm affinity estimate (log intensity, higher = more binding, comparable within an allelic series) in the assay with HOXB9 [1]; 8.31 upbm affinity estimate (log intensity, higher = more binding, comparable within an allelic series) with HOXB9 [6]; 9.53 upbm affinity estimate (log intensity, higher = more binding, comparable within an allelic series) with HOXD13 [14]; 9.4 upbm affinity estimate (log intensity, higher = more binding, comparable within an allelic series) with HOXD13 [16]; 9.76 upbm affinity estimate (log intensity, higher = more binding, comparable within an allelic series) in the assay with HOXD13 [17]; 8.53 upbm affinity estimate (log intensity, higher = more binding, comparable within an allelic series) with HOXB9 [10]. Also, the binding signal was 10.6 upbm affinity estimate (log intensity, higher = more binding, comparable within an allelic series) with NKX3-2 [22] and 10.6 upbm affinity estimate (log intensity, higher = more binding, comparable within an allelic series) in the assay with NKX3-2 [23].
On to CCTGCTCG, for which the binding signal was 8.58 upbm affinity estimate (log intensity, higher = more binding, comparable within an allelic series) with HOXB9 [1]; 8.34 upbm affinity estimate (log intensity, higher = more binding, comparable within an allelic series) with HOXB9 [6]; 9.56 upbm affinity estimate (log intensity, higher = more binding, comparable within an allelic series) with MSX2 [24]; 9.58 upbm affinity estimate (log intensity, higher = more binding, comparable within an allelic series) with MSX2 [25]; 8.42 upbm affinity estimate (log intensity, higher = more binding, comparable within an allelic series) with HOXB9 [10]; 9.61 upbm affinity estimate (log intensity, higher = more binding, comparable within an allelic series) with MSX2 [26].
